This is part of a sample that, as a whole, favours compounds with a hit. Of some 83,000 tested, about 20% had one in any assay.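 Cell lines were cultured in 96-well plates, exposed to a single compound concentration, and assessed for percent growth 48 hours later.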 Unmarked numbers belong to inactive results. Activity calls are given as the source filed them.
System: MDA-MB-435 melanoma
Assay: NCI-60 one-dose screen, 48 h (100 = growth as untreated, 0 = no growth, -100 = all killed)
Conditions: 10 µM unless noted
Procedure: Growth inhibition of the MDA-MB-435 human Melanoma tumor cell line is measured as a screen for anti-cancer activity. Cells are grown in 96 well plates and exposed to the test compound for 48 hours. Compounds are tested at a single concentration, which is 10^-5 M for most compounds. The reported endpoint is percent growth (GI% or GIPRCNT), where numbers from 0 - 100% represent growth inhibition, and numbers from -100% - 0 represent cell death. For example, a value of 40 represents 60% growth inhibition. A value of 0 means no net growth occurred over the course of the experiment. A value of -40 indicates 40% of cells at the beginning of the experiment died by the end of the experiment. A value of -100 means all cells are dead at the end of the experiment.
NCI-60 Human Tumor Cell Lines Screen was performed using the standard one-dose NCI protocol, which is described in more detail at https://dtp.cancer.gov/discovery_development/nci-60/default.htm.
Compounds with GIPRCNT values below 10 were considered active. Activity score was based on GIPRCNT using the following formula: […]
Score is 0 for GIPRCNT values of 100 or above, 50 for GIPRCNT values of 0, and 100 for GIPRCNT values of -100.

Row | SMILES | growth
1 | CCN(CC)CCCC(C)Nc1c(C)cnc2cc(Cl)c(C)cc12 (stereo not given) | 89.9%
2 | Cc1ccc(NCc2cn(-c3ccc(C(=O)O)cc3)nc2-c2ccc(C(=O)O)cc2)cc1 | 107%
3 | CCNc1nnc(COc2ccc(CNC(=O)CCCC/C=C/C(C)C)cc2OC)o1 | 104%
4 | OCCN1CCN(CC/C=C2/c3ccccc3Sc3ccc(C(F)(F)F)cc32)CC1 | 35.2%
5 | CCCNC(=O)Oc1ccc(/C(=C(/C)Cc2ccc(OC)cc2)c2ccc(OCCN3CCCCC3)cc2)cc1 | 92.5%
6 | COC(=O)/C(Br)=C/c1c[nH]c2ccc(Br)cc12 | 85.7%
7 | N=C(N)c1ccc(-c2ccc(-c3ccc(F)cc3)s2)cc1 | -99.2% (active)
8 | CCCCCCCCCCCCCCCCCC(=O)Nc1ccc(O)cc1 | 107%
9 | Nc1cc(N)c2nc(-c3ccccc3)c(NCCc3ccc(Cl)c(Cl)c3)nc2c1 | -88.2% (active)
10 | CCOC(=O)c1cc(-c2ccc(OC)cc2)[nH]c1NNC(=O)CCOC | 96.9%
11 | CCN(CC)c1ccc2nc3ccc(N=Nc4ccc(O)cc4)cc3[n+](-c3ccccc3)c2c1 | 48.6%
12 | O=C(Nc1cccc(Cn2c(=O)[nH]c3ccc(Oc4ncccn4)cc3c2=O)c1)c1ccc(Cl)cc1 | 43%
13 | CCN(CC)CCOC(=O)c1cccnc1 | 96.3%
14 | CC1=C(C)C[C@]2(C(=O)O[C@H]3CCCC[C@@H]32)[S@](=O)C1 | 103%
15 | COc1cc(OC)c(NC(=O)n2ncc3cc(Nc4ncnc5ccccc45)ccc32)cc1Cl | 105%
16 | COc1ccc(CN2C(=O)/C(=C\C(=O)c3ccc(OCCN4CCCCC4)cc3)c3ccccc32)cc1 | 95%
17 | NCCCOc1cc2ccccc2cc1C(=O)Nc1ccc(Cl)cc1OC(=O)c1cc2ccccc2cc1OCCCN | -76.9% (active)
18 | CNc1nc2ncn(C)c2c(=O)[nH]1 | 94.6%
19 | CCOC(=O)CCCCCCCCC(=O)OCC | 112%
20 | COc1cc2ncnc(Nc3ccc4c(cnn4C(=O)Nc4ccccc4)c3)c2cc1OC | 94.7%

Row | SMILES | growth
21 | COc1ccc(Nc2c3ccccc3nc3ccccc23)cc1 | 31.3%
22 | Cc1ncc(C(=O)Nc2ccc(CN3CCN(C)CC3)c(C(F)(F)F)c2)cc1C#Cc1cnc(NC2CC2)c2ncccc12 | -86.4% (active)
23 | CC1(C)NCCC[C@]2(C)[C@H]3CC=C4[C@@H]5C[C@](C)(COC(=O)c6ccccc6C(=O)O)CC[C@]5(C)CC[C@@]4(C)[C@]3(C)CC[C@@H]12 | 62.4%
24 | COc1ccccc1Nc1nnc(COc2ccc(CNC(=O)CCCC/C=C/C(C)C)cc2OC)o1 | 103%
25 | CCOc1ccc(Br)cc1/C=C(\C#N)c1ccc([N+](=O)[O-])cc1 | 85%
26 | O=C(CBr)OCc1ccc([N+](=O)[O-])o1 | 107%
27 | Nc1cc(N)c2nc(NCCc3ccc(Cl)c(Cl)c3)cnc2c1 | -50% (active)
28 | NC(=O)CC(NC(=O)COc1ccc(Cl)cc1Cl)C(=O)O (stereo not given) | 107%
29 | CCOC(=O)c1c(C)oc2ncnc(Nc3ccc(NC(=O)Nc4ccc(CC)cc4)cc3)c12 | 102%
30 | COc1ccc(-c2cc(C#N)c(NNC(C)=O)[nH]2)cc1 | 107%
31 | Cc1c(C(N)=O)sc2c1c(=O)n(Cc1ccccc1)c1nnc(S(C)(=O)=O)n21 | 81.7%
32 | O=C1C=C(OCC=C(C(F)(F)F)C(F)(F)F)c2ccccc2C1=O | -40.2% (active)
33 | O=C(N/N=C/c1cc(Cl)ccc1O)C(=O)N/N=C/c1cc(Cl)ccc1O | 67.8%
34 | COc1cc(-c2nn(-c3ccc(NC(=O)c4ccc(Cl)c(Cl)c4)cc3)cc2-c2ccncc2)ccc1Cl | 86.2%
35 | CN(C)CCOC(=O)C(C)(C)C | 104%
36 | COc1cc(N2C(=O)C=CC2=O)ccc1N1C(=O)C=CC1=O | 109%
37 | CC[C@H](Nc1ncnc2nc[nH]c12)c1nc2cccc(NCc3ccc(C(=O)NO)o3)c2c(=O)n1-c1ccccc1 | 105%
38 | CC(=O)c1ccc2c(c1)c1ccccc1n2C | 99.3%
39 | O=C(Nc1ccc(-n2cc(-c3ccncc3)c(-c3ccc(Cl)c(O)c3)n2)cc1)c1cc(Cl)cc(Cl)c1 | 42.2%
40 | CCC(CCCN1C(=O)c2ccccc2C1=O)Nc1cc(OC)cc2cccnc12 (stereo not given) | 105%
